Compound activity from PubChem.
HP1b chromo inh – HP1-beta chromodomain-methylated histone interaction inhibition | P83916 | AlphaScreen HP1-beta / biotin-H3K9me3 peptide binding | Potency, µM (highest dose often 114 µM), for the others: top-dose activity change, negative = inhibition, hits mostly inhibitors | hit rate 0.56% among 390,000; note: nearly all actives have a fitted effect of over 70% in size
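HP1-beta protein (50 nM final) preincubated 30 min at room temperature with biotinylated H3(1-18)K9me3 peptide (50 nM) in PBS pH 7.4, 0.01% Tween-20, then compound added for 30 min. AlphaScreen streptavidin donor/nickel chelate acceptor beads (10 ug/mL final), 30 min dark, luminescence read.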
Sfp PPTase inh – Sfp phosphopantetheinyl transferase inhibition. Q9F4F7. Biochemical Sfp PPTase activity, qHTS. Potency, µM, for inactives: largest response in the series, negative = inhibition, most hits filed as inhibitors. hit rate 3.5% among 310,000. AID 1490;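 note: the enzyme is Sfp with the accession as filed and its product quenches rhodamine fluorescence; 0% = enzyme reaction without inhibitor and -100% = no enzyme wells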
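Fluorescence-quenching assay with 15 nM Sfp, 5 uM rhodamine-CoA and 12.5 uM BHQ-2-labelled ybbR peptide in pH 7.6 Hepes/MgCl2 buffer. Enzyme was pre-incubated with compound for 15 min at room temperature. Rate was taken from the 30-min fluorescence change (525/598 nm).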
JMJD2A Tudor – inhibitors of human JMJD2A Tudor domain | O75164 | AlphaScreen JMJD2A-Tudor / H3K4me3 peptide binding | Potency, µM (doses to about 114 µM), inactives show at the highest dose activity change, negative = inhibition, hits mostly inhibitors | hit rate 4.4% among 390,000 | AID 504339; note: % is set by controls: 0 for no effect and ±100 for the full control effect; nearly all actives have a fitted effect of over 50% in size
G9a block – inhibitors of human histone lysine methyltransferase G9a. Q96KQ7. G9a H3K9 monomethylation, AlphaScreen, 2 h. Potency, µM (titrated, usually from 102 µM), inactives show at the top dose activity, negative = inhibition, most hits filed as inhibitors. hit rate 8.8% among 350,000. AID 504332; note: % is set by controls: 0 for no effect and ±100 for the full control effect; nearly all actives have a fitted effect of over 75% in size
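AlphaScreen detection with an anti-monomethyl H3K9 antibody quantified product after a 2 h room-temperature reaction containing 500 nM biotinylated H3K9 peptide, 20 µM SAM and 20 nM enzyme, which had been preincubated 15 min with compound.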
PLK1 PBD inh – inhibitors of human PLK1 polo-box domain binding; Plk1 PBD binding of FITC phosphopeptide, fluorescence polarization; Potency, µM, for the others: max response, negative = inhibition, usual class: inhibitors; hit rate 2.8% among 360,000; note: series mostly up to about 57 µM; % is set by controls: 0 for no effect and ±100 for the full control effect; nearly all actives have a fitted effect of over 65% in size
BAZ2B inh – blocks human BAZ2B. Q9UIF8. AlphaScreen BAZ2B-H3K14Ac peptide displacement. Potency, µM (titrated, usually from 114 µM), for the others: at the top dose activity change, negative = inhibition, hits mostly inhibitors. hit rate 4.4% among 360,000. AID 504333; note: % is set by controls: 0 for no effect and ±100 for the full control effect; nearly all actives have a fitted effect of over 60% in size
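Inhibition is scored as reduced AlphaScreen emission. The BAZ2B/b-H3(5-23)K14Ac complex (50 nM each) in PBS pH 7.4, 0.01% Tween-20 meets compound (up to 110 uM) for 30 min at RT before bead addition.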
Numbers without * were called inactive; ? = inconclusive; . = no result given; ! = not active in a repeat; [ ] = dose if it differs, or a comment. The list is not random: actives were taken first. Their share in the collection is about 12%. Calls come from the whole dose curve; as a rule, active = well fitted curve in the direction sought with a large enough effect; inconclusive = small, poorly fitted or top-dose-only effect, or another doubt; inactive = no such curve, though single readings can be large; an effect the other way counts as inactive or inconclusive. Potency is the fitted concentration of half-maximal effect.

SMILES	HP1b chromo inh	Sfp PPTase inh	JMJD2A Tudor	G9a block	PLK1 PBD inh	BAZ2B inh
O=C(Nc1ccc(N2CCCCCC2)cc1)c1ccc[nH]1	?	.	50µM*	-26%[2.33 µM]	-4%	45µM*
O=[N+]([O-])c1ccc(Cl)c(CN2CCCCCC2)c1	?	-4%	1.3µM*	25µM*	-9%	56µM*
O=[N+]([O-])c1ccc(O)c(-c2nn[nH]n2)c1	?	-18%	3.2µM*	?	3.4µM*	2.8µM*
COC(=O)C1=C(C(=O)OC)[C@@H]2N(C)c3ccccc3[C@@]23C[C@@H](C(=O)OC)N(C(=O)c2cccs2)C3=N1	-12%	4%	?	-37%[59 µM]	-18%	?
Nc1ncnc(N2CCOCC2)n1	21%	.	-11%	.	-5%	.
COCCN(C(=O)c1cccc(-n2cnnn2)c1)c1c(N)n(CC(C)C)c(=O)[nH]c1=O	23%	.	-7%	-7%[59 µM]	0%	0%
c1csc(CN2CCOCC2)c1	?	-17%	2.8µM*	8.9µM*	-5%	35µM*
CN(C1CCCCC1)S(=O)(=O)c1ccc2c(c1)c(=O)c(C(=O)N1CCN(c3ccc(F)cc3)CC1)cn2C	18%	.	-16%	-30%[59 µM]	.	.
COc1ccc(Cl)cc1-c1nc(SCC(=O)NC2CC2)n[nH]1	-10%	9%	?	-40%	19µM*	-14%
O=C(O)c1cc([N+](=O)[O-])c(N2CCCC2)c([N+](=O)[O-])c1	9%	1%	3%	8.9µM*	-2%	-14%
Cc1cc(C(=O)N2CCC2(C)C(=O)NCC(C)(C)C)nn1C (stereo unspecified)	.	.	.	.	-1%	.
Cc1ccc(/C=C/S(=O)(=O)NCc2ccc(F)cc2)cc1	5%	1%	-3%	6%	-19%	-1%
CC(=O)Nc1ccc(NC(=O)C2CC(=O)Nc3ncnn32)cc1 (stereo unspecified)	42%	13%	-11%	8%[12.7 µM]	-4%	-20%
O=C(/C=C/c1ccccc1)Nc1cccc(C(=O)NC2CC2)c1	23%	.	-17%	.	-2%	.
COc1ccccc1CCNC(=O)C(=O)NCC(c1ccco1)S(=O)(=O)c1ccc(C)cc1 (stereo unspecified)	42%	.	-9%	2%[59 µM]	.	-2%
CCCCCC[N+](C)(C)CCSSCC[N+](C)(C)CCCCCC	?	-18%	-24%	?	1.2µM*	-4%
Cc1coc2cc3oc(=O)c(CC(=O)NCCc4ccccc4)c(C)c3cc12	35%	.	-9%	-5%[59 µM]	.	1%
CCC(CC)c1nnc(NC(=O)CCc2ccccc2)s1	12%	15%	-10%	21%	-14%	12%
O=C(CCNC(=O)N1CC(=O)Nc2ccccc21)NCc1ccccc1Cl	.	.	.	.	1%	.
O=C(Nc1ccc(-c2nc3ccccc3[nH]2)cc1)c1ccccc1NS(=O)(=O)c1ccc(F)cc1	28%	9%	-20%	16%[59 µM]	27µM*	-5%
O=C(CNCc1ccccn1)Nc1ccc([N+](=O)[O-])cc1C(=O)Nc1ccccc1F	13%	3%	45µM*	13%	-14%	18µM*
COc1ccc(OCC(O)CN(CCO)CC(O)Cn2ccc3ccccc32)cc1 (stereo unspecified)	21%	1%	-22%	10%[59 µM]	-10%	-4%
COc1ccc(NC(=O)c2ccco2)cc1NC(=O)COc1ccccc1[N+](=O)[O-]	35%	-5%	-8%	16%	-1%	1%
CCn1c2c(c(=O)n3ncc(C(=O)Nc4ccc(C(=O)OC)cc4)c13)CN(Cc1ccc(OC)cc1)CC2	16%[57 µM]	.	?	28µM*	.	-24%
O=C(N/N=C/c1ccccn1)c1ccccc1	14%	?	?	?	-6%	-4%
SMILES	HP1b chromo inh	Sfp PPTase inh	JMJD2A Tudor	G9a block	PLK1 PBD inh	BAZ2B inh
Cc1nc2scc(-c3cccs3)c2c(=O)[nH]1	-5%	45µM*	-19%	?	?	6%
O=C(NCCN1CCC(n2c(=O)[nH]c3ccccc32)CC1)c1ccc(F)c(F)c1	.	.	.	.	-2%	.
CC(C)Oc1ccc(S(=O)(=O)N2CCOCC2)cc1NC(=O)CC1OC(=O)c2ccccc21 (stereo unspecified)	16%	.	-11%	16µM*	-1%	-3%
COc1ccccc1C=NNC(=O)NN=Cc1ccccc1OC	23%	.	-30%	.	4%	.
Cc1ccc(S(=O)(=O)NC(CC(=O)N2CCOCC2)c2ccco2)cc1 (stereo unspecified)	-1%	7%	-28%[11.4 µM]	-33%[59 µM]	30µM*	12%
N[C@H](C(=O)O)[C@H](O)C(=O)O	.	89µM*!	.	15%[12.7 µM]	.	.
CC1CC1c1ccc(/C=C(\C#N)C(=O)Nc2ccc(Cl)cc2Cl)o1 (stereo unspecified)	28%	56µM*	-16%	-5%[59 µM]	3%	-11%
Cn1c2ccccc2c(=O)c2c(=O)n(Cc3ccco3)c(-c3ccc(Cl)cc3Cl)nc21	.	8.9µM*	.	-27%	.	-15%
CC1(c2ccccc2)CC(c2ccccc2)=Nc2ccccc2N1 (stereo unspecified)	7%	15%	-19%	.	4%	?
CN(C(=S)NC(=O)C12CC3CC(CC(C3)C1)C2)c1ccc(O)cc1	10µM*	.	50µM*	.	34µM*	.
O=C(C[C@@H]1CC[C@@H]2[C@H](COC[C@H](O)CN2CCC(F)(F)F)O1)NCc1ccc2c(c1)OCO2	.	.	.	.	-5%	.
CCOc1ccc(Nc2nc(N)c([N+](=O)[O-])c(N3CCN(CC)CC3)n2)cc1	?	1%	?	-11%[2.33 µM]	-7%	50µM*
O=C(Nc1ccc(N2CCCC2)cc1)c1cc2ccccc2o1	-12%	?	?	.	-3%	25µM*
O=C(Nc1ccc(OC(F)(F)F)cc1)C1CCCN(S(=O)(=O)c2cnc[nH]2)C1 (stereo unspecified)	23%	3%	-2%	.	2%	2%
Cc1ccc2c(c1)c(-c1csc(N)n1)c(C)n2C	?	1%	?	45µM*	-6%	?
COc1ccccc1CNC(=O)[C@H](C)NC(=O)C1CCN(C(=O)[C@@H](N)CCSC)CC1	55%	2%	-16%	.	-4%	?
CC(C)CCN1C(=O)C2(OCCCO2)c2cc(Cl)ccc21	115%	-4%	50%	.	-13%	46%
O=C(O)c1[nH]c2ccccc2c1C(c1ccccc1)c1c(C(=O)O)[nH]c2ccccc12	19%	20%	-13%	-50%	27µM*	-33%
Cc1ccc(NS(=O)(=O)Cc2ccccc2)nc1	32%	-24%	1%	28µM*	-8%	-14%
O=S(=O)(Nc1ccc(N2CCCCC2)cc1)c1ccc(F)cc1F	-35%	-25%	?	45µM*	-5%	?
